This passage reports growth results from PubChem BioAssay (NCI).

Some test systems named below: DU-145 prostate; K-562 leukemia; MALME-3M melanoma; MDA-MB-231 breast; RXF 393 renal; SF-268 CNS; SF-295 CNS; SF-539 CNS; UACC-257 melanoma; M14 melanoma; HCT-15 colon; HT29 colon; SNB-75 CNS; SNB-19 CNS; U251 CNS; PC-3 prostate; SK-MEL-5 melanoma; UACC-62 melanoma; LOX IMVI melanoma; SK-MEL-28 melanoma.
Common to all, as to test: NCI-60 one-dose screen, 48 h (100 = growth as untreated, 0 = no growth, -100 = all killed)
Settings in all cases: 10 µM unless noted

This is part of a sample that, as a whole, favours compounds with a hit. Of some 83,000 tested, about 20% had one in any assay.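 Single-concentration screen, 48 h exposure, 96-well plates. Endpoint: percent growth. Below 10 = active.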 Unmarked numbers belong to inactive results. The source made the active and inactive calls.

`O=C(Nc1ncccc1OCc1ccccc1)NC1CCCCCC1`: the growth is 92% in the assay on DU-145 prostate; 70.6% with K-562 leukemia; 90.2% in the assay with MALME-3M melanoma; 90.1% in the assay on MDA-MB-231 breast; 106% with RXF 393 renal; 92.3% with SF-268 CNS. The growth is 85.4% in the assay on SF-295 CNS; 98.2% with SF-539 CNS; 105% with UACC-257 melanoma; 95.3% in the assay with M14 melanoma; 80.7% with HCT-15 colon; 74.6% in the assay on HT29 colon. The growth with SNB-75 CNS is 97.7%; in the assay with SNB-19 CNS, 97.9%; with U251 CNS, 96.2%; in the assay on PC-3 prostate it was 48.1%; in the assay on SK-MEL-5 melanoma, 69.1%; in the assay with UACC-62 melanoma it was 71.6%. The figures for the growth with LOX IMVI melanoma and in the assay on SK-MEL-28 melanoma were 90.6% and 93.6%, respectively.
For the compound `CC(C)CCN(CCC(C)C)CC(O)c1cc2c(c3ccccc13)CCCC2` (stereo unspecified), the growth in the assay on DU-145 prostate was 60.8%; in the assay with K-562 leukemia it was 43.5%; with MALME-3M melanoma it was 94.3%; in the assay with MDA-MB-231 breast, 37.7%; with RXF 393 renal, 62.1%; with SF-268 CNS, 71.9%. The growth with SF-295 CNS was 76.5%; in the assay on SF-539 CNS it was 82.1%; in the assay with UACC-257 melanoma, 99.4%; in the assay with M14 melanoma, 89.3%; in the assay with HCT-15 colon, 59.4%; in the assay with HT29 colon, 32.2%. The growth in the assay with SNB-75 CNS is 91.6%; with SNB-19 CNS it was 97.8%; with U251 CNS, 72.9%; with PC-3 prostate, 66.4%; in the assay on SK-MEL-5 melanoma, 72.7%; with UACC-62 melanoma, 49.8%. Moreover, the results for the growth in the assay on LOX IMVI melanoma and in the assay with SK-MEL-28 melanoma were 51.9% and 94.7%, respectively.
For `C/C(=N\O)[C@@H]1CC[C@]2(CO)CC[C@]3(C)[C@H](CC[C@@H]4[C@@]5(C)CCCNC(C)(C)[C@@H]5CC[C@]43C)[C@@H]12`, the growth with DU-145 prostate was 95%; with K-562 leukemia, 2.56% (active); in the assay on MALME-3M melanoma, 95.4%; in the assay with MDA-MB-231 breast it was 90.9%; in the assay on RXF 393 renal it was 80.8%; in the assay on SF-268 CNS it was 84.7%. In addition, the growth in the assay with SF-295 CNS is 92.5%; with SF-539 CNS it was 93.3%; in the assay on UACC-257 melanoma, 97.6%; in the assay on M14 melanoma it was 87%; in the assay on HCT-15 colon, 83.6%; in the assay on HT29 colon it was 24.5%. Also, the growth in the assay on SNB-75 CNS is 68.9%; in the assay with SNB-19 CNS, 89.4%; in the assay on U251 CNS, 61.4%; in the assay with PC-3 prostate, 60.6%; with SK-MEL-5 melanoma, 84.1%; in the assay on UACC-62 melanoma, 90.5%. Further, the figures for the growth with LOX IMVI melanoma and in the assay on SK-MEL-28 melanoma were 77.6% and 93.2%, respectively.
Regarding `CN1CCN(CCOc2ccc(-c3cnc4c(-c5ccc(F)cc5)cnn4c3)cc2)CC1`, the growth in the assay on DU-145 prostate is 42.2%; in the assay with K-562 leukemia it was -6.74% (active); in the assay on MALME-3M melanoma it was 53.5%; in the assay on MDA-MB-231 breast it was 55.1%; with RXF 393 renal, 48.8%; with SF-268 CNS, 56.9%. Further, the growth in the assay with SF-295 CNS is 81%; in the assay on SF-539 CNS, 49.5%; in the assay on UACC-257 melanoma it was 28.4%; with M14 melanoma, -29.8% (active); with HCT-15 colon it was -15.8% (active); with HT29 colon, 1.11% (active). Further, the growth is 68% with SNB-75 CNS; 82% in the assay on SNB-19 CNS; 38.2% with U251 CNS; 61.2% in the assay on SK-MEL-5 melanoma; 50.7% in the assay with UACC-62 melanoma; -78.5% (active) in the assay with LOX IMVI melanoma.
As to `O=C(O)/C=C/C(=O)Nc1cccc(Cn2nnc3cc(Cl)c(Cl)cc32)c1`, the growth with DU-145 prostate is 119%; with K-562 leukemia it was 91.3%; in the assay with MALME-3M melanoma, 97.5%; in the assay on MDA-MB-231 breast, 106%; with RXF 393 renal, 93.2%; in the assay on SF-268 CNS, 98.5%. For the same compound, the growth with SF-295 CNS is 97%; in the assay with SF-539 CNS, 101%; in the assay with UACC-257 melanoma, 97.1%; with M14 melanoma, 102%; with HCT-15 colon it was 95.3%; with HT29 colon, 110%. In addition, the growth in the assay with SNB-75 CNS was 86.4%; in the assay with SNB-19 CNS it was 100%; in the assay with U251 CNS, 103%; in the assay on SK-MEL-5 melanoma, 99.1%; in the assay with UACC-62 melanoma, 97.6%; with LOX IMVI melanoma it was 97.3%.
Turning to `CN1CCN(c2ccc(NC(=O)c3cncnc3Nc3ccc(OCc4cccc(F)c4)c(Cl)c3)cc2)CC1`, the growth in the assay on DU-145 prostate is 80.3%; in the assay with K-562 leukemia, 1.91% (active); in the assay with MALME-3M melanoma, 78.4%; in the assay on MDA-MB-231 breast, -13.3% (active); with RXF 393 renal, 55.5%; with SF-268 CNS it was 78.7%. The growth with SF-295 CNS was 99.8%; with SF-539 CNS, 43.3%; in the assay on UACC-257 melanoma, 90.5%; in the assay with M14 melanoma it was -15.5% (active); with HCT-15 colon, -39.6% (active); with HT29 colon it was -55.3% (active). In addition, the growth is 68.3% in the assay on SNB-75 CNS; 84.1% in the assay on SNB-19 CNS; 47% in the assay on U251 CNS; 68.1% with PC-3 prostate; 87.8% in the assay with SK-MEL-5 melanoma; 48% in the assay on UACC-62 melanoma. Besides, the growth in the assay on LOX IMVI melanoma was 29.7%; in the assay with SK-MEL-28 melanoma, 81.1%.
With `CC(C)(C)n1cc(-c2ccnc(NCCCNS(=O)(=O)c3cccc4ccccc34)c2)c(-c2cccc(F)c2)n1`, the growth in the assay with DU-145 prostate is 89.4%; with K-562 leukemia it was 30.8%; with MALME-3M melanoma, 113%; in the assay on MDA-MB-231 breast it was 80.6%; in the assay on RXF 393 renal, 76.8%; in the assay on SF-268 CNS, 85.2%. Moreover, the growth with SF-295 CNS is 63.9%; in the assay with SF-539 CNS it was 72.4%; in the assay with UACC-257 melanoma, 94.4%; in the assay on M14 melanoma it was 73.3%; in the assay on HCT-15 colon it was 44.6%; in the assay with HT29 colon it was 27.6%. The growth with SNB-75 CNS was 67.2%; with SNB-19 CNS it was 86.3%; in the assay with U251 CNS it was 65%; in the assay on PC-3 prostate it was 55.8%; in the assay with SK-MEL-5 melanoma it was 74.5%; with UACC-62 melanoma it was 80.5%. The growth was 54.7% in the assay on LOX IMVI melanoma and 99.9% in the assay on SK-MEL-28 melanoma.
